# Test results published in ChEMBL document CHEMBL3988442, “University of Dundee, Small-Polar-MMV Screening Library” (2021).
# Among all 85,000 compounds or so, about 440 (0.52%) showed an effect of 50% or more. This is one part of a sample in which strong results are shown more often than they occur.
# Assay: In vitro enzyme assay to detect hydrolysis of chlorophenol red-beta-D-[…] directly proportional to the number of Toxoplasma stably expressing beta-galactosidase
# Format: functional, organism-based, Toxoplasma gondii
# Parameters: scale not given: in the data most compounds retested in dose-response had high values
Structure (SMILES),Percent Effect (50 µM),Percent Effect (10 µM)
CC(=O)Nc1ncc(S(=O)(=O)Nc2cccc(C)c2)s1,,60.94%
COCCCOc1cc(C)ccc1CN,-20.96%,
CC1(C)CC(=O)CN1C(=O)c1cc(Cl)c2c(c1)OCO2,7.211%,
Cn1ncc2c(NCc3ccccc3CO)ncnc21,2.537%,
COc1ncccc1CNC(=O)NC1CCS(=O)(=O)C1 (stereo not drawn),-1.32%,
O=C(Nc1nncs1)c1cccc(O)c1,-14.91%,
CCNc1ncc2c(n1)CN(c1ccc(CC)cc1)C2=O,,62.15%
COC(=O)c1[nH]cc(-c2ccccc2)c1N,60.81%,
CCCc1ccc(C(=O)N2CCC(N)CC2)cc1,-1.427%,
COc1cccc2c1N(CC(=O)N1CCC1)CCC2,-0.7135%,
Clc1ccccc1C1(c2ccnc(CC3CC3)n2)CCNCC1,,35.91%
CNc1ncc2c(n1)CN(c1cccc(OC)c1)C2=O,,69.02%
NC(=O)Cc1ccc(-c2ccc(C(N)=O)c(Cl)c2)cc1,-4.393%,
CCCc1nc(NCCCn2cccn2)c2c(n1)c(C)nn2CC,,20.81%
O=C(CCCNC(=O)C1CC1)Nc1cnn(-c2ccccc2Cl)c1,,12.28%
CCN(CC)C(=O)c1nnn(Cc2ccccc2)c1OC,,-3.108%
CC(C)COCCC(=O)Nc1nccs1,97.25%,
CN(Cc1ccc2c(c1)OCCO2)Cc1nnnn1-c1ccccc1,,-19.55%
NCCNc1ccc2ccccc2n1,-5.159%,
Cc1csc(CNCc2c(C)nn(C)c2N2CCOCC2)n1,,-26.69%
O=C(Nc1cccnc1)NC1CCN(c2ccccc2OC(F)F)C1 (stereo not drawn),,-3.215%
O=C(COc1ccc2c(c1)CCCC2=O)NCc1ccco1,,-0.7551%
Cc1cnc(CN2CC3(CCOC3)CCC2=O)cn1 (stereo not drawn),-2.648%,
CN(C)C(=O)CNC(CC(F)(F)F)c1ccc(Cl)cc1 (stereo not drawn),,0.885%
CCC(C)Oc1ccc(CNCCc2c[nH]cn2)cc1Cl (stereo not drawn),,81.15%
COc1ccc2[nH]c(N3CCOCC3)nc2c1,4.618%,

Structure (SMILES),Percent Effect (50 µM),Percent Effect (10 µM)
Cc1cc(C)n(CC2CCCN2CCCS(N)(=O)=O)n1 (stereo not drawn),,-7.895%
CCn1nc(C)c2nc(C(C)C)nc(NCCCO)c21,,1.913%
NCc1nc(-c2ccccn2)cs1,-2.115%,
CCN1CC2(CC1=O)CN(Cc1ccco1)CCN(C(=O)C(C)C)C2.O=C(O)C(F)(F)F (stereo not drawn),,-13.42%
CCS(=O)(=O)CCC(=O)Nc1cccc(F)c1,5.162%,
COCCN1CCC(c2ccn[nH]2)CC1,-6.586%,
CNC(=O)CSCc1ccc2ccccc2n1,15.55%,
OC[C@@H]1CCCN1Cc1ccc(F)c2cccnc12,78.15%,
CCC(=O)c1cccc(OC)n1,98.31%,
CC1CCN(c2ncc3c(n2)CN(c2ccc(F)cc2)C3=O)CC1,,19.77%
OCCNCCNCc1ccc(-c2ccccc2Cl)o1,33.01%,
CC(C)CC(C)CN1CCN(CCS(C)(=O)=O)CC1 (stereo not drawn),-18.72%,
CCn1c(NCC2CCCO2)nc2c(C)nn(C)c2c1=O (stereo not drawn),,22.67%
COCC(C)(O)C(F)(F)F (stereo not drawn),7.186%,
CC(O)C(=O)Nc1ccc(Cl)c(OC(F)F)c1 (stereo not drawn),-7.05%,
CCN1CC2(CC1=O)CN(Cc1ccsc1)CCN(C(=O)C(C)C)C2.O=C(O)C(F)(F)F (stereo not drawn),,-7.478%
CC(C)(C)OC(=O)NCc1cc(C(N)=O)co1,-10.17%,
CCn1cc(C(=O)NCc2ccc(CNC)cc2)cn1,-1.69%,
CC(NC(=O)NCCN1CCCCCC1=O)c1nncn1C (stereo not drawn),,3.231%
Cc1ccc(-n2ncc3c2CCCC3N)cc1C (stereo not drawn),,16.25%
CN1CCCC1CCSCC(=O)Nc1ccccn1 (stereo not drawn),5.261%,
C=C(C)CNc1nc2nonc2nc1NCCOC,14.38%,
CCCNC(=O)C1=NN(C)C(=O)CC1,-13.89%,
CN(C)Cc1cccc(C(=O)N[C@@H]2CCOC[C@H]2O)c1,-6.19%,
Cc1ccc(C(=O)NC2CCN(C(C)C)CC2)o1,-16.97%,
CNC(C)CCNC(=O)c1cc(C)nn1C (stereo not drawn),-4.64%,

Structure (SMILES),Percent Effect (50 µM),Percent Effect (10 µM)
O=c1cc(CN2CCOCC2)nc2sccn12,2.592%,
Cc1ocnc1CNC(=O)c1ccon1,99.22%,
NCc1ccc(OCC(F)F)cc1,-2.459%,
CCC(C)(O)CCN (stereo not drawn),17.18%,
COc1c(CNC2(c3noc(C)n3)CCC2)c(C(C)C)nn1C.Cl,,11.38%
CCN(Cc1nonc1C)C(=O)Cn1nc(C(F)(F)F)cc1C1CC1,,53.8%
O=C(N1CCCC(n2cncn2)C1)C1(c2cccc(F)c2)CC1 (stereo not drawn),,-9.535%
NS(=O)(=O)CCNC(=O)c1ccc(-c2cccs2)s1,1.485%,
Cc1noc(C(C)Nc2ccc3c(c2)CCC(=O)N3)n1 (stereo not drawn),-14.26%,
Cc1nc(N2CCN(C(=O)c3ccccn3)CC2)c2c(n1)c(C)nn2C,,25.12%
COc1c(C(=O)N2CCOCC2)cnc2c1c(C)nn2C,,-14.92%
Cc1cc(C(=O)NCc2c(C)nn(C)c2C)nc(N2CCOCC2)n1,,20.1%
Cc1nn(C)c2nc(-c3ccccn3)nc(NCCCOC(C)C)c12,,-3.21%
CNS(=O)(=O)c1ncccc1N,-16.66%,
CN(Cc1cccc(C#N)c1)Cc1ccnc(N)c1,100.1%,
COC[C@@H]1CCC[C@@]12CN(Cc1ccco1)CCO2.O=C(O)C(F)(F)F,,-11.03%
CC(CCNC(=O)CCc1cccnc1)n1ccnc1 (stereo not drawn),-1.131%,
COCCNc1nnc(SCc2ccc(Br)cn2)s1,98.42%,
Cc1ccc(CN2Cc3nnn(C)c3C(COCc3ccccc3)C2)s1.O=C(O)C(F)(F)F (stereo not drawn),,57.56%
Cc1ccc(C(=O)NCCCN2CCCC2)cc1,3.9%,
Cc1cc(C(=O)N2CCN(c3nc4c(C(C)C)cccc4s3)CC2)no1,,14.68%
CC(C)NC(=O)CNCc1ccc(Br)o1,0.3067%,
CCc1ccc(CN2CCOCC(CO)C2)nc1 (stereo not drawn),13.26%,
O=C(NCCN1CCCCC1)c1cnccn1,1.153%,
Cc1cc(C(=O)Nc2cn(C)cc(Br)c2=O)[nH]n1,-6.695%,
Cc1cc(NCCCOC(C)C)c2nncn2n1,,73.87%
